Compound activity (PubChem)
The list is not random: actives were taken first. Their share in the collection is about 6.1%.
HepG2 viability = qHTS for Inhibitors of TGF-b: Cytotox Counterscreen. AID 588856, 2011. HepG2 CAGA-GFP viability, ATP luminescence, 18 h. Potency, µM (doses to about 46.1 µM), without a hit: at the highest dose activity change, negative = cytotoxicity, usual class: cytotoxic. actives 0.76% (n = 410,000)
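HepG2 CAGA-GFP cells (1000/well, DMEM with 1% FBS) received compound, then TGF-beta at 500 pg/mL final, and were incubated 18 hours at 37 degrees C. Viability was read by CellTiter-Glo luminescence. Media-only wells were set as complete cell-killing and DMSO as no toxicity.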
ATXN viability = Viability Counterscreen for Primary qHTS for Inhibitors of ATXN expression. S2 cells (HEK-293 line with an ATXN2-luciferase reporter) viability, CellTiter-Fluor protease fluorescence, 24 h. Potency, µM (titrated, usually from 56.7 µM), actives largely listed as cytotoxic. actives 0.49% (n = 400,000). AID 651635, 2014; also: nearly all actives have a fitted effect of over 40% in size
Gal4-VP16 FLuc = VP16 counterscreen qHTS for inhibitors of ROR gamma transcriptional activity; Drosophila S2 Gal4-VP16 UAS-luciferase, luminescence, 20 h; Potency, µM (highest dose often 53.6 µM), inactives show top-dose activity, negative = inhibition, usual class: inhibitors; actives 3.5% (n = 310,000); AID 2546, 2010;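 also: Gal4-VP16 expression switched on by copper sulfate through the metallothionein promoter; % is scaled to controls: 0 for no effect and ±100 for the full control effect; nearly all actives have a fitted effect of over 50% in size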
TGFb inhibitor = qHTS for Inhibitors of TGF-b; AID 588855, 2011; HepG2 CAGA-GFP TGF-b/SMAD3 reporter, GFP fluorescence, 18 h; TGF-beta stimulated, 500 pg/mL final; actives 1.2% (n = 410,000); Potency, µM (top dose mostly 46.1 µM), inactives show at the top dose activity, negative = inhibition, hits mostly inhibitors; also: % is scaled to controls: 0 for no effect and ±100 for the full control effect; nearly all actives have a fitted effect of over 65% in size
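HEPG2 CAGA-GFP, 1000 cells/well; 2 h settle, 37 C; cpd via pin tool; TGF-b 500 pg/mL final; 18 h, 37 C; GFP imaging ex488/em500-530; %Activity normalised to -TGF-b and +DMSO controls; CRC fit, curve class.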
RORgamma inh = qHTS for inhibitors of ROR gamma transcriptional activity; actives 5.4% (n = 310,000); Drosophila S2 Gal4-RORgamma UAS-luciferase reporter, 20 h; Nuclear receptor ROR-gamma (Mus musculus), P51450; Potency, µM (titrated, usually from 53.6 µM), for inactives: at the top dose activity change, negative = inhibition, usual class: inhibitors; also: % is scaled to controls: 0 for no effect and ±100 for the full control effect; nearly all actives have a fitted effect of over 60% in size
Target sequence (P51450 whole entry, looked up, the tested form may be a part): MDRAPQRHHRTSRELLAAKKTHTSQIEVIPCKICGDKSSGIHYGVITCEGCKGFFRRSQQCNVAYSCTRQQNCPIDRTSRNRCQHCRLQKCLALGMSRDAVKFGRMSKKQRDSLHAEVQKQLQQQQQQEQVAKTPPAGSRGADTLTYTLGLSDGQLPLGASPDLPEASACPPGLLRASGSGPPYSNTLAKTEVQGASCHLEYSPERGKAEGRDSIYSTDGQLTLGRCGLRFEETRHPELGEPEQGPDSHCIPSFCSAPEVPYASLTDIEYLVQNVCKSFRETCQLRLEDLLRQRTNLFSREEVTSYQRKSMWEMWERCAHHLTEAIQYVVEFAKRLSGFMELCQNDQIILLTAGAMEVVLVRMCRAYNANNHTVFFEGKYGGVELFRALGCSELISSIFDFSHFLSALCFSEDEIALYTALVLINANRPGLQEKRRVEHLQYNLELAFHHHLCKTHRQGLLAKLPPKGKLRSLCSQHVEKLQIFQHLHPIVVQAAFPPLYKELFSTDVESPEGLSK
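Schneider cells (Drosophila), stable Gal4 DBD–ROR gamma + UAS-luc; 1 hr cmpd preincubation; Cu2+ induction 700 uM final; 20 hr ambient; luminescence.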
ATXN2 expr inh = Primary qHTS for Inhibitors of ATXN expression | Potency, µM (series often up to 57 µM), inactives show at the highest dose activity change, negative = inhibition, actives largely listed as inhibitors | actives 0.72% (n = 360,000) | HEK-293 ATXN2-luciferase reporter, luminescence, 24 h; also: % is scaled to controls: 0 for no effect and ±100 for the full control effect; nearly all actives have a fitted effect of over 55% in size
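qHTS (up to 57 uM final) was run with 24 h compound exposure of reporter cells at 37 °C. Each well was multiplexed: SteadyGlo luminescence measured ATXN2-luciferase expression after a fluorogenic Gly-Phe-AFC viability readout (25 uM final).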
* marks the source's active call; other numbers are inactive results; i = inactive; ? = inconclusive; . = no result given; ! = not active in a repeat; [ ] = remark or other dose. Calls follow the shape of the dose curve; as a rule, active = well fitted curve in the direction sought with a large enough effect; inconclusive = small, poorly fitted or top-dose-only effect, or another doubt; inactive = no such curve, though single readings can be large; an effect the other way counts as inactive or inconclusive. Potency is read from the fitted curve at half-maximal effect.

SMILES	HepG2 viability	ATXN viability	Gal4-VP16 FLuc	TGFb inhibitor	RORgamma inh	ATXN2 expr inh
CN(NC(N)=O)c1ncc(C(F)(F)F)cc1Cl	2.5%	i	1.8%	-2.8%	-2.6%	-8.9%
COc1ccccc1N1CCN(C(=S)Nc2ccc3nc(N4CCOCC4)cc(C)c3c2)CC1	2.5%	i	?	-23.4%	4.47µM*	.
CCOc1ccc(C2C(C(=O)c3ccc(C)o3)=C(O)C(=O)N2c2nc(C)c(C(=O)OC)s2)cc1 (stereo not given)	-16.1%	i	-25.8%	2.9%	1.12µM*	.
Cc1ccc(NC(=O)CSc2nc3c(oc4ccccc43)c(=O)n2Cc2ccco2)cc1F	-2.8%	i	.	6.3%	.	11.1%
CCn1c(C)nc2cc(C(=O)N3N=C(CCOC)CC3(O)C(F)(F)F)ccc21 (stereo not given)	0.6%	i	35.5µM*	0.4%	?	6.0%
CN1CCN(c2ccc(NC(=O)c3ccc(-c4ccc(Br)cc4)o3)cc2)CC1	22.4µM*	?	-12.3%	?	4.1%	?
O=C(C[n+]1cc(Br)cc(Br)c1)c1ccc(I)cc1	9.2%	.	.	6.5%	.	.
N#CC1(c2ccccc2)CCCN1C(=O)c1ccc(Br)cc1 (stereo not given)	-7.0%	i	1.7%	?	12.7%	-3.1%
COc1ccccc1CNC(=O)c1ccc2c(c1)CCN2S(=O)(=O)c1ccc(Cl)cc1	-10.6%	i	.	1.8%	.	0.2%
CCCN(C(=O)c1cn(C)c(=O)c2cc(OC)c(OC)cc12)c1ccc(CC)cc1	-14.7%	i	.	4.0%	.	-8.4%
O=C(N/N=C/c1ccc(OCc2ccccc2)cc1)c1cccs1	-29.5%	i	-15.7%	0.0%	25.2%	4.9%
Cc1ccc(-n2nc3c(N4CCC(C(=O)NCCc5ccccc5C)CC4)nnc(C)c3c2C)cc1	3.8%	?	?	4.47µM*!	?	?
COc1cccc(NC(=S)NC(=O)c2cncc(Br)c2)c1	-42.8%	i	.	-12.5%	.	14.1%
Cc1cccc(N=N/C(=C\O)C(=O)c2ccc(Br)cc2)c1	-70.2%	.	?	10µM*	-23.8%	-33.3%
CCN(CCCn1c(=S)[nH]c2ccc(N3CCOCC3)cc2c1=O)c1ccccc1	-49.8%	.	?	?	3.98µM*	?
CCOc1ccc(CNC(=O)c2cnc3sc(N4CCC(C)CC4)nn3c2=O)cc1OC	3.3%	i	.	-0.2%	.	6.3%
Cc1ccc(S(=O)(=O)Nc2ccc3c(c2)OCCO3)cc1	-35.3%	i	1.0%	?	42.0%	-4.1%
COc1cccc(NC(=S)NC(=O)c2cccnc2)c1	-17.3%	i	-93.9%	-8.9%	20µM*	16.8%
COc1ccc(CC(=O)NC(=S)Nc2cccc(C)c2)cc1	-86.5%	i	.	-8.7%	.	4.8%
O=C(NNC(=S)Nc1cccc(Cl)c1)c1ccccc1OC(F)F	4.47µM*	i	-17.6%	12.6µM*	-40.2%	?
COc1ccccc1CNC(=O)C1CCN(S(=O)(=O)c2ccc3[nH]c(=O)ccc3c2)CC1	-0.7%	i	.	3.3%	.	16.2%
O=C(Nc1nc2c(Cl)cccc2s1)c1ccc([N+](=O)[O-])o1	-1.6%	?	?	-12.2%	22.6%[1.91 µM]	?
CCCN(CCC)c1nc(N)nc(-c2cc(Cl)ccc2OC)n1	-30.9%	i	-10.7%	-25.0%	15.8µM*	-9.3%
COC(=O)c1c(NC(=O)c2nc(SCc3ccc(C)cc3)ncc2Cl)sc2c1CCCC2	-42.0%	i	.	-1.3%	.	9.5%
CCOC(=O)C(C)Sc1ncc(OC)c(Sc2ccc(Cl)cc2)n1 (stereo not given)	-13.3%	i	2.5%	9.2%	-1.4%	-16.2%
SMILES	HepG2 viability	ATXN viability	Gal4-VP16 FLuc	TGFb inhibitor	RORgamma inh	ATXN2 expr inh
Cc1nc2ccc(NS(=O)(=O)c3ccc4c(c3)OCCO4)cc2s1	-34.1%	?	8.91µM*	?	?	-20.7%
CCOC(=O)CNC(=O)Nc1nnc(-c2ccc(OCC)cc2)o1	-15.6%	i	5.62µM*	8.6%	3.16µM*	1.9%
COc1ccccc1N1CCN(C(=O)CSc2nc3ccccc3nc2Cc2ccccc2)CC1	-17.6%	?	.	-8.4%	.	-36.6%
CC(=O)Nc1ccc(S(=O)(=O)Nc2cccc(-c3ccc(N4CCCCCC4)nn3)c2)cc1	-8.0%	?	.	-9.4%	.	32.5%
COc1ccccc1[C@]1(C)ON(c2ccccc2C(F)(F)F)C1=O	-21.1%	?	.	?	.	?
CCOc1ccc(NC(=O)NCCc2c(C)nn(C)c2C)cc1	0.8%	i	.	-7.9%	.	5.1%
CC1CCCC2(C1)NC(=S)c1c(sc3c1CCCC3)N2 (stereo not given)	0.4%	i	?	-4.2%	31.6µM*	65.6%
CCCS(=O)(=O)c1c(S(=O)(=O)CCC)c2c(C)cccn2c1C(N)=O	-12.0%	i	-6.1%	-1.5%	17.8%	-2.9%
CCC(=O)Nc1sc2c(c1C(=O)Nc1ccccc1C)CCC(C)C2 (stereo not given)	-4.0%	i	.	6.3%	.	1.5%
Oc1c(CN2CCN(c3ccccn3)CC2)cc(Cl)c2cccnc12	-51.7%	i	?	?	0.447µM*	?
CCCCCCn1c(/C=C/c2ccccc2)nc2ccccc21	-66.3%	.	.	15.8µM*	.	.
O=C(N/N=C/c1ccc(OCc2ccccc2)cc1)c1ccncc1	-1.4%	i	-17.5%	10.3%	12.6µM*	.
O=C1C=C[C@@H](O)[C@@H]2[C@H]3C(=O)N(c4ccc(F)cc4F)C(=O)[C@@H]3CC[C@@H]12	.	.	0.0%[10 µM]	.	-10.0%[10 µM]	.
COc1ccc(-c2cc(C3C4C=CCCC4(C)C(=O)N3Cc3ccccc3)ccc2F)cc1 (stereo not given)	-7.9%	.	-1.7%	11.2µM*	10.0%	.
COc1cnc(-c2ccccc2)nc1Sc1ccccc1	-18.6%	i	0.0%	-26.4%	?	10.1%
CC(C)(C)c1ccc(-c2cc(-c3ccccc3O)[nH]n2)cc1	-59.0%	?	7.08µM*	17.8µM*	?	106.8%
Cc1ccc(Cn2c(CCNC(=O)C(C)C)nc3ccccc32)cc1	-18.3%	i	.	-10.5%	.	-13.4%
COc1cc(OC)c(NC(=O)c2ccc3nc(C(C)C)oc3c2)cc1Cl	-1.7%	.	.	-0.7%	.	.
Fc1cccc(C2NC(=S)NC3=C2N2CCC3CC2)c1 (stereo not given)	-5.9%	i	-9.3%	4.1%	-34.6%	1.0%
CCCCCOC(=O)c1ccc(OC(=O)c2sc3ncn(Cc4cccc(F)c4)c(=O)c3c2C)cc1	10.7%	i	.	29.5%	.	0.2%
O=C(Nc1nc2ccc(F)cc2s1)c1nc(S(=O)(=O)Cc2ccccc2)ncc1Cl	-115.8%	14.1µM*	.	?	.	?
